Test results reported in ChEMBL document CHEMBL3988442, “University of Dundee, Small-Polar-MMV Screening Library” (2021).
About 13,000 (27%) of roughly 48,000 compounds showed an effect of 50% or more. The list shows a part of the results.

Test system: Wolbachia pipientis
Assay: Anti-Wolbachia Cell-Based Screen
Assay type: functional
Design: scale not given: in the data most compounds retested in dose-response had high values
Conditions: 5 µM

Point of comparison: CCn1c(CN(C)C)nnc1C1CCN(Cc2cccc(C#N)c2)CC1, “Percent Effect” value -18.18%. Against it:
- O=C1O[C@@H]2CN(c3ncccn3)C[C@@H]2N1CCCc1ccc(F)cc1 — higher, 0.8552%
- CCc1nc(CN(CC(N)=O)C(C)C)cs1 — higher, -5.873%
- CN(C)CCOc1ccccc1N1CCN(C(=O)C(C)(C)C#N)CC1 — higher, 12.48%
- COCCN(Cc1c(C)nn(C)c1C)C(=O)C1COc2ccccc2C1 (stereo not given) — higher, -13.07%
- Cc1cc(C)n(CC2CCCCN2CC(=O)Nc2cccnc2)n1 (stereo not given) — higher, -5.388%
- CN(Cc1nc(-c2cccnc2)no1)C(=O)c1cccn1C — higher, -3.845%
- CO[C@H]1CN(S(=O)(=O)c2ccc(F)cc2)C[C@@]12CCCO2 — higher, 187.7%
- CCOC1COC2(CCN(S(=O)(=O)c3ccc(F)cc3)CC2)C1 (stereo not given) — lower, -48.73%
- COC1COC2(CCN(S(=O)(=O)c3ccc(F)cc3)CC2)C1 (stereo not given) — higher, -4.083%
- COc1cccc(S(=O)(=O)CCN2CCC3(CC2)OCCO3)c1 — higher, -7.046%
- COc1ccc(S(=O)(=O)N2CCCC3(CCCN3S(C)(=O)=O)C2)cc1 (stereo not given) — higher, -14.23%
- COc1cccc(S(=O)(=O)N2C[C@@H](N(C)C)[C@H](C(C)C)C2)c1 — higher, -6.322%
- COc1cccc(S(=O)(=O)N2C[C@@H](O)[C@H](N(C)C)C2)c1 — higher, 179.9%
- COc1cccc(S(=O)(=O)N2C[C@H](OC)[C@]3(CCCO3)C2)c1 — higher, 151.5%
- CC(C)[C@@H]1CN(S(=O)(=O)c2cccc(C(=O)O)c2)C[C@H]1N(C)C — higher, 0.7097%
- CCN1CCNC(=O)C12CCN(S(=O)(=O)c1ccc(OC)cc1)CC2 — higher, 15.65%
- COc1ccc(S(=O)(=O)N2C[C@H](OC)[C@]3(CCCO3)C2)cc1 — higher, 124.9%
- COc1cccc(C(C)N2CCN(S(=O)(=O)c3ccccc3)CC2)c1 (stereo not given) — higher, -3.731%
- Cc1nnc(C(C)Nc2cccc(COCC(F)(F)C(F)F)c2)o1 (stereo not given) — higher, 6.562%
- CC(C)Cc1cn(C2CCN(C(C)CC3CC3)CC2)nn1 (stereo not given) — higher, 4.944%
- O=C1NCC2(CCCN(C(=O)c3ccc4c(c3)OCCO4)CC2)O1 (stereo not given) — higher, 12.75%
- COc1cc(F)c(S(=O)(=O)N2c3ncccc3NC(=O)C2C)cc1OC (stereo not given) — higher, -16.51%
- O=C(CCc1nc2cccnc2[nH]1)Nc1cccnc1 — higher, 5.191%
- CN(Cc1ccc(N2CCCCC2)cc1)Cc1noc(C(C)(C)C)n1 — higher, 16.16%
- O=C(c1ccccn1)N1C[C@@H]2CC[C@H](C1)N(C(=O)CCc1cccs1)C2 — higher, -9.254%
- Cc1noc(C)c1CN(C)C(=O)NC1CCN(c2ncccn2)CC1 — higher, -8.201%
- CO[C@H]1CN(S(=O)(=O)c2ccccc2F)C[C@@]12CCCO2 — higher, 166.4%
- CO[C@H]1CN(S(=O)(=O)c2ccc(C)cc2)C[C@@]12CCCO2 — higher, 89.74%
- C[C@@H]1CN(S(=O)(=O)c2ccc(F)cc2F)C[C@]1(C)O — higher, 4.198%
- CNC(=O)[C@@]12CCO[C@@H]1CCN(S(=O)(=O)c1ccccc1F)C2 — higher, -14.92%
- O=C(CN1CCCNC1=O)N(Cc1ccccc1)CC(F)F — higher, -9.06%
- Cc1c(CN2CC[C@@H](N3CCC(O)CC3)[C@H](O)C2)[nH]c2ccc(Cl)cc12 — higher, 105.3%
- CC1=C(CCN2CC[C@@H](N3CCC(O)CC3)[C@H](O)C2)C(C)(C)CCC1 — higher, -3.551%
- Cc1ccc2[nH]c(CN3CC[C@@H](N4CCN(C)CC4)[C@H](O)C3)c(C)c2c1 — higher, 130.9%
- CN1CCN([C@@H]2CCN(CC3=Cc4cc(Cl)ccc4OC3)C[C@H]2O)CC1 — higher, -16.81%
- Cc1c(CN2CCc3[nH]cnc3C2C2CC2)[nH]c2ccc(F)cc12 (stereo not given) — higher, 10.14%
- Cc1c(CN2CC[C@@H](N3CCC(O)CC3)[C@H](O)C2)[nH]c2ccc(F)cc12 — higher, 105.6%
- Cc1c(CN2C[C@H](O)[C@@H](N3CCOCC3)C2)[nH]c2ccc(F)cc12 — higher, 90.42%
- Cc1c(CN2CCc3[nH]cnc3C2C(=O)O)[nH]c2ccc(F)cc12 (stereo not given) — higher, 4.217%
- CN1CCN([C@@H]2CCN(Cc3cccc(-n4cccn4)c3)C[C@H]2O)CC1 — higher, -7.292%
- O=C(c1cccc(Cl)c1)N1CC[C@@H](N2CCC(O)CC2)[C@H](O)C1 — higher, -1.425%
- CN1CCN([C@@H]2CCN(Cc3ccc4cc(F)ccc4n3)C[C@H]2O)CC1 — lower, -21.32%
- CSCCC1c2nc[nH]c2CCN1Cc1[nH]c2ccc(F)cc2c1C (stereo not given) — higher, 8.699%
- O=C(NCc1ccc(F)cc1F)C(c1cccnc1)N1CCOCC1 (stereo not given) — higher, -3.204%
- CC(C)(C)C(=O)N[C@H]1C[C@@H](Cc2cc(CN3CCOCC3)on2)C1(C)C — higher, -2.41%
- CC(Sc1nnc(C2CC2)n1CC(N)=O)c1ccc(F)c(Cl)c1 (stereo not given) — higher, -2.548%
- Cc1ccc(CNC(=O)C2CCCCN2C(=O)OC(C)(C)C)cn1 (stereo not given) — higher, 1.092%
- CCSc1ccc(NC(=O)N2CCCC2c2ccncc2)cn1 (stereo not given) — higher, -0.7424%
- CC(C)Cc1cc(C(=O)N2CCC[C@H]2C(=O)N2CCOCC2)on1 — higher, -13.85%
- COC(=O)N1CCCCC1C(=O)N1CCN(c2ncccc2C)CC1 (stereo not given) — higher, -6.544%
- CCSc1ccc(C(=O)N2CCCC2C(=O)N2CCOCC2)cn1 (stereo not given) — higher, 144.8%
- CCSc1ccc(C(=O)N2CCCCC2C(=O)N2CCCC2)cn1 (stereo not given) — higher, 151.8%
- CC(C)(C)NC(=O)C1CCCCN1Cc1nccn1CC(F)(F)F (stereo not given) — higher, -2.197%
- CCSc1ccc(C(=O)N2CCCCC2C(=O)NC(C)(C)C)cn1 (stereo not given) — higher, 116.3%
- Cn1ccc2ccc(C(=O)N3CCC[C@H]3C(=O)N3CCOCC3)cc21 — higher, 12.68%
- Cc1cnc2n(c1=O)CC(C(=O)Nc1ccccc1Cl)CS2 (stereo not given) — higher, -3.995%
- COc1cccc(CNC(=O)CC2CSc3ncc(C)c(=O)n32)c1 (stereo not given) — higher, 19.59%
- Cc1cnc2n(c1=O)C(CC(=O)NCc1ccc(F)cc1)CS2 (stereo not given) — higher, 120.7%
- Cc1cnc2n(c1=O)C(CC(=O)NCc1ccccc1Cl)CS2 (stereo not given) — higher, 121.9%
- Cc1ccc(CNC(=O)CC2C(=O)NCCN2Cc2ccccc2C)s1 (stereo not given) — higher, 4.539%
- O=C(Cn1nc(-c2ccc(F)cc2)oc1=O)NCc1ccc(F)cc1 — higher, -3.011%
- O=C(NCc1cccnc1)N1CCSCC1CCO (stereo not given) — higher, -15.06%
- Cc1nsc(N2CCN(CC(=O)NCc3ccc(F)cc3)CC2)n1 — higher, -5.243%
- COc1cccc(CNC(=O)CC2CSc3nc(C)c(C)c(=O)n32)c1 (stereo not given) — higher, 131.7%
- Cc1cc(=O)n2c(n1)SCC2CC(=O)NCc1cc(-c2ccco2)on1 (stereo not given) — higher, 1.39%
- CC(=O)NC[C@@H]1C=C(C)[C@H](CC(=O)NCc2cccnc2)C[C@H]1C(C)C — higher, -8.421%
- Cc1cnc2n(c1=O)C(CC(=O)NCc1cccnc1)CS2 (stereo not given) — higher, 115%
- Cc1cc(-c2ccncc2)ccc1OCC(N)=O — higher, -1.496%
- CC(C)c1cc(C(=O)N2CCN(CC3CC3)[C@@H]3CS(=O)(=O)C[C@@H]32)no1 — higher, 5.38%
- Cc1cnn(CCC(=O)Nc2ccc(F)cc2OCC2CC2)c1 — higher, -3.72%
- CCN1CC(C(=O)N2CCN(CCn3cccc3)CC2)CC1=O (stereo not given) — higher, -5.842%
- O=C(NCc1ccncc1)N1CCSCC1c1ccc(Cl)cc1 (stereo not given) — higher, -11.62%
- Cc1cc(CNC(=O)CC2CN(C(=O)OC(C)(C)C)C2)ccc1F — lower, -41.83%
- Cc1cnc2n(c1=O)C(CC(=O)NCc1ccc(Cl)cc1)CS2 (stereo not given) — higher, 120.8%
- CCNc1cc2c(nn1)CCN(C(=O)Cc1ccc3c(c1)CCO3)C2 — lower, -18.57%
- CCNc1cc2c(nn1)CCN(C(=O)C1COc3ccccc3C1)C2 (stereo not given) — higher, 3.402%
- CCNc1cc2c(nn1)CCN(C(=O)CC1CCCCC1)C2 — higher, -4.667%
- CCNc1cc2c(nn1)CCN(C(=O)C1Cc3ccccc3S1)C2 (stereo not given) — higher, -4.507%
- CCNc1cc2c(nn1)CCN(C(=O)Cc1c(C)nn(C)c1C)C2 — higher, 126.1%
- CCNc1cc2c(nn1)CCN(C(=O)Cc1ccc(C)s1)C2 — higher, 107.9%
- CCc1nccn1CC(=O)N1C[C@H]2CC[C@@H]1CN(C(=O)N(C)C)C2 — higher, 6.839%
- c1cc(-c2nc3c(c(NCCn4ccnn4)n2)CCNCC3)ccn1 — higher, -0.7039%
- Cc1ccc(CN2CCC3(CC2)C(c2ccccc2)CC(=O)N3C)o1.O=C(O)C(F)(F)F (stereo not given) — higher, 104.4%
- Cc1noc(C)c1CN1CCC2(CC1)C(c1ccccc1)CC(=O)N2C.O=C(O)C(F)(F)F (stereo not given) — higher, 90.48%
- Cc1ccc(CN2CCCC3(CCC(=O)N3)CC2)s1.O=C(O)C(F)(F)F (stereo not given) — higher, 3.95%
- Cn1cc(C2CC(=O)NC23CCN(c2ncc(F)cn2)CC3)cn1 (stereo not given) — lower, -28.26%
- COCCN1CCC2(CCN(Cc3nccs3)CC2)C1=O — higher, -0.9039%
- Cc1cnc(N2CCC3(CC2)C(c2ccccc2)CC(=O)N3C)nc1 (stereo not given) — higher, 8.622%
- Cn1cc(C2CC(=O)NC23CCN(Cc2nccs2)CC3)cn1 (stereo not given) — higher, 86.17%
- Cc1ccc(CN2CCC3(CC2)C(=O)N(CCO)CCN3C)o1.O=C(O)C(F)(F)F.O=C(O)C(F)(F)F — higher, 5.189%
- Cc1noc(C)c1CN1CCC2(CC1)CC(Oc1cccnc1)C2.O=C(O)C(F)(F)F.O=C(O)C(F)(F)F — higher, 7.225%
- CCN1CCN(C)C2(CCN(Cc3ccc(C)o3)CC2)C1=O.O=C(O)C(F)(F)F.O=C(O)C(F)(F)F — higher, -15.65%
- Cc1ccc(CN2CCC3(CC2)NC(=O)CC3c2ccccc2)s1.O=C(O)C(F)(F)F (stereo not given) — higher, 95.7%
- CCCc1cc(C(=O)N2Cc3ccccc3C2)[nH]n1 — higher, 5.853%
